# Experimental data reported in the supplement of paper PMC6555819.
# Tested on: LXRb homodimer (NR concentration 270 nM)
# Assay: PBM binding z-score (relative to random genomic background probes); higher = stronger binding; sequences stand for … in GC…GCGATTGACAGCGTAGAATGAAGG
# In short: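 For binding z-scores, the reference was random background probes on custom Agilent 4×180K protein-binding microarrays. These arrays were incubated 1 h with ligand-free nuclear receptor dimers in PBS pH 7.4, 2% milk, 0.02% Triton X-100, 1 mM DTT, 0.2 mg/mL BSA and 0.4 mg/ml salmon testes DNA. Fluorescence was scanned after antibody detection of each partner (one per run) and regression-normalized.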
row,Sequence,PBM binding z-score
1,TCTTGTAGATCAAGCAGGTTAATAAAGCCTGAGT,-0.449
2,CCAGACAGGTGAAAGGTACCTCAGTCTGGTACGC,-0.978
3,CGTCCAAGGGCATAGGAGGTCAGTGAAGACAGAT,-0.901
4,CAAACTAGGTCACGATAGGTCAAAGTCGAATGAC,1.01
5,TCTCGGAGGACACCAAGGTCAGAGCTTTCCAGAG,-0.834
6,TCATATAGGTAAAGGTGAAAGGCGAACGATATGA,0.0383
7,CGAACGAGGGCATGAGTTGATCGCAAATGCCGAT,-0.729
8,GCTCCTAGGTCAACTGATGGTCAGCTAAAGCTCG,0.879
9,AGTCAAAGTTCATCTAGCTAACGTAAGATATGCT,1.73
10,TTTCCAAGGTGAGCTGAGGTCGTTGATCCAACTC,-0.192
11,CCTAGCAGGCCAATCTGGGTTACTCAAGGCTTGA,-1.09
12,TCTGCTAGGTCAGTAGGTCAGCTAACGAGCTGCC,-0.0966
13,CGTCCAAGGTCAAGGACAGTGAAAGAGACTCGAA,0.401
14,CTCAAAAGGTCGTGCTCAGGTGAGTATACCAAAC,0.129
15,ACTAGAAGGCCAAGTTTGGGTCACTCAAACAAAG,-0.474
16,GCAGACAGGTGAGACGCAGGTAACTCAGGGTGGC,-1.18
17,ACTAGCAGGCCAAGGGTCAATCAAGATTAGTCCG,-0.379
18,AGTGAAAGTTCATCTAGGTAACGTAAGATATGCT,1.86
19,CAAACTAGGTCACAGGAAGGTCAAAGTCCGCATG,1.18
20,CGTCCAACGTCAATGCTAGGTCAGTGAAAGCATT,-0.372

row,Sequence,PBM binding z-score
1,AATGCAGGGTCACTAGGCCAGAGTAGGTACGAAT,0.179
2,ACTGACAGGTGAGTGAAGGTAACTCAGCTGGACG,-0.767
3,ACTATTAGTCGACTTAGGGCAACCGATACGACGC,0.47
4,TCATATAGGTAAATGCTAAGTGAAAGTCCGATCT,-0.0273
5,CCTCGGAGGACGACAGGAGGTCAGAGCTGCCAGA,-0.711
6,CCGACTGAGGCAAGGTTACCATAACGCACAGCCA,-0.805
7,TTACCAAGGTGAAAGGTCGTCGATGCACGCCTTG,-0.541
8,CGAACTAAGTCAAGGACAGTGAATCTCCGCACGC,-0.793
9,CGTCTAAGGTCAGAGAGGTCAGTGAATGCCGAGT,0.521
10,TGAATGAGGTGATAAGATCAGGGAACGTTGCAAA,-0.466
11,CCTAGCAGGCCAGGGTCACTGAAGCATTTCGCTT,-1.29
12,TTATATAGGTAAACAGGTGAAAGTCCGTAAGTTA,0.246
13,TAGCCTAGGTCCGATCGGGCCAGTATACGCTATA,-1.45
14,AGAACGAGGGCAGGCTGAGTTGATAGCAGAGTAG,-1.05
15,GCTTACGGGTCAAAGATTATAGCATGAATAGAAT,0.557
16,TCTAGCAGGCCACAGGGTCACTCAAGAGGTACGG,-1.09
17,TAGCCTAGGTCACTGGGCCAGTATAGTACGCATC,-0.779
18,TTACCAAGATGAAGGTCGTTGATCCCTCTGTAGA,-0.663
19,GATATAGGGTCAAGGCCAGAGTACGCGTATTGAT,0.188
20,GCGAATGGGGCAAAGCAGGTTACCATAAGGTTGG,-0.239
